# Results filed as inconclusive are left out. A call without a number means that no potency is given here. Activity calls are given as the source filed them. Calls come from the whole dose curve; as a rule, active = well fitted curve in the direction sought with a large enough effect; inconclusive = small, poorly fitted or top-dose-only effect, or another doubt; inactive = no such curve, though single readings can be large; an effect the other way counts as inactive or inconclusive.
# Tests used:
# [1] = Inducers of the Endoplasmic Reticulum Stress Response (ERSR) in human glioma: Validation (AID 504836)
# Procedure, shortened: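 Stably transfected U87-MG glioma cells carrying a GRP78-based luciferase sensor; 16 h compound incubation. Luminescence end-point read 10 min after Bright-Glo addition at room temperature.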
# [2] = target: ATP-dependent 6-phosphofructokinase (Trypanosoma brucei brucei) (UniProt O15648); assay: qHTS Assay to Find Inhibitors of T. brucei phosphofructokinase: hit validation (AID 492961); note: series mostly up to about 51 µM
# Procedure, shortened: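 Luminescence from ADP-Glo reports ADP generated as T. brucei PFK (1.25 nM) phosphorylates 0.5 mM fructose-6-phosphate using 0.1 mM ATP. Reactions ran 45 min at room temperature, pH 8.0.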
# [3] = target: Ubiquitin carboxyl-terminal hydrolase 1 (Homo sapiens) (UniProt O94782); assay: Inhibitors of USP1/UAF1: Pilot qHTS (AID 504865); note: nearly all actives have a fitted effect of over 35% in size; note: potency is the fitted concentration of half-maximal effect
# Procedure, shortened: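 Deubiquitinase activity followed as kinetic rhodamine fluorescence release from 150 nM Ub-Rho. 1 nM USP1/UAF1 with compound, after 15 min room-temperature preincubation, in HEPES pH 7.8 buffer containing TCEP, EDTA, BSA and Tween-20.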
# Sequence of ATP-dependent 6-phosphofructokinase (Trypanosoma brucei brucei) (O15648 whole entry, looked up): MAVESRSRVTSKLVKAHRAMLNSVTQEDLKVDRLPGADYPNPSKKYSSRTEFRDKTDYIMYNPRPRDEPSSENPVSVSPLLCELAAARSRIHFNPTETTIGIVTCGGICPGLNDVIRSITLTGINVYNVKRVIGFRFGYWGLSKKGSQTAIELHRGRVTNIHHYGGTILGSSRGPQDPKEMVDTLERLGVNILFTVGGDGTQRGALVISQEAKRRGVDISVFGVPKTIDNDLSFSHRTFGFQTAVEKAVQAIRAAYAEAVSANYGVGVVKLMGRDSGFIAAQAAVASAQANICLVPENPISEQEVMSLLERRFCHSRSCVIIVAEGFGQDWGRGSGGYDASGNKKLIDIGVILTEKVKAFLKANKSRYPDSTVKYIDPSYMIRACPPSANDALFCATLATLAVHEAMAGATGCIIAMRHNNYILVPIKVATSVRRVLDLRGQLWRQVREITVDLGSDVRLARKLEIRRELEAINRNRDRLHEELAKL
# Sequence of Ubiquitin carboxyl-terminal hydrolase 1 (Homo sapiens) (O94782 whole entry, looked up): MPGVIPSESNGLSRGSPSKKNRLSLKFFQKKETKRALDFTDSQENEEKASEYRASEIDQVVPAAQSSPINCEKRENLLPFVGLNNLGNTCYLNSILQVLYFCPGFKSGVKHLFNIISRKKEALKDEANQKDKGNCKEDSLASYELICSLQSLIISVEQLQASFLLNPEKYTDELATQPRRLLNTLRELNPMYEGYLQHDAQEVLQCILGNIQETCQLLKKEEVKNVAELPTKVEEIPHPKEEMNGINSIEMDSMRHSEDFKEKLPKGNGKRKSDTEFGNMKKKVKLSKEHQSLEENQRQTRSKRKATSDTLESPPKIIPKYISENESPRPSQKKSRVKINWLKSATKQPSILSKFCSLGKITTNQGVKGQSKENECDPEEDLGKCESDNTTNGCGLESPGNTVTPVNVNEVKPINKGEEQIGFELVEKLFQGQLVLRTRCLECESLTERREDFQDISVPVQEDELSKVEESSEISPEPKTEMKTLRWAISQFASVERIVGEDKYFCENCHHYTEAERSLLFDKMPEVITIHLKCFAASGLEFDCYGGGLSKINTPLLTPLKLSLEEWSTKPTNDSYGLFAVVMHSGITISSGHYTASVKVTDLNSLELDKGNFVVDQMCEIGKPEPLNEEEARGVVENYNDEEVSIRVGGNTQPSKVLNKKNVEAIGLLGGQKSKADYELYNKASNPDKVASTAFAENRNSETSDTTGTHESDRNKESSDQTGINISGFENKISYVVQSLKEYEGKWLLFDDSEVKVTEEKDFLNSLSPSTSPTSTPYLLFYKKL
smiles,measurement,setting,value
CN(C)CCCN1c2ccccc2Sc2ccc(Cl)cc21,outcome,[1],inactive
Oc1cc(Cl)ccc1Oc1ccc(Cl)cc1Cl,outcome,[2],inactive
same,Potency,[3],inactive
CCCNC(=O)NS(=O)(=O)c1ccc(Cl)cc1,outcome,[1],inactive
CCC(C(N)=O)N1CCCC1=O (stereo not drawn),outcome,[2],inactive
same,Potency,[3],inactive
CC(C)CC(N(C)C)C1(c2ccc(Cl)cc2)CCC1 (stereo not drawn),outcome,[2],inactive
same,Potency,[3],inactive
Oc1cccc2cccnc12,outcome,[2],inactive
same,Potency,[3],inactive
O=P1(NCCCl)OCCCN1CCCl (stereo not drawn),outcome,[2],inactive
same,Potency,[3],inactive
O=C(c1ccc(OCCN2CCCCC2)cc1)c1c(-c2ccc(O)cc2)sc2cc(O)ccc12,outcome,[1],inactive
CC(C)NCC(O)c1ccccc1Cl (stereo not drawn),outcome,[2],inactive
same,Potency,[3],inactive
CC(C)(N)Cc1ccc(Cl)cc1,outcome,[2],inactive
same,Potency,[3],inactive
COc1cc2nc(N3CCN(C(=O)c4ccco4)CC3)nc(N)c2cc1OC,outcome,[1],inactive
Nc1nnc(-c2cccc(Cl)c2Cl)c(N)n1,outcome,[1],inactive
CC(=O)O[C@]1(C(C)=O)CC[C@H]2[C@@H]3C=C(Cl)C4=CC(=O)[C@@H]5C[C@@H]5[C@]4(C)[C@H]3CC[C@@]21C,outcome,[1],inactive
C#CCOC(C(=O)OCCN(C)C)(c1ccccc1)c1ccccc1,outcome,[2],inactive
same,Potency,[3],inactive
COc1cc(Cc2cnc(N)nc2N)cc(OC)c1OC,outcome,[1],inactive
CSc1ccc2c(c1)N(CCC1CCCCN1C)c1ccccc1S2 (stereo not drawn),outcome,[1],inactive
CCN(CC)CCCC(C)Nc1ccnc2cc(Cl)ccc12 (stereo not drawn),outcome,[1],inactive
Nc1ncn([C@@H]2O[C@H](CO)[C@@H](O)[C@H]2O)c(=O)n1,outcome,[1],inactive
CC[N+]1(C)CCCC(OC(=O)C(O)(c2ccccc2)c2ccccc2)C1 (stereo not drawn),outcome,[2],inactive
same,Potency,[3],inactive
CN1CCN(C2=Nc3ccccc3Oc3ccc(Cl)cc32)CC1,outcome,[1],inactive
NNc1nncc2ccccc12,outcome,[1],inactive
NCCc1cc(O)c(O)cc1O,outcome,[2],inactive
same,Potency,[3],50.1 µM (active)
COc1cc2nc(N(C)CCCNC(=O)C3CCCO3)nc(N)c2cc1OC (stereo not drawn),outcome,[1],inactive
Cn1c(CCCC(=O)O)nc2cc(N(CCCl)CCCl)ccc21,outcome,[2],inactive
same,Potency,[3],inactive
O=C(C1CCCCC1)N1CC(=O)N2CCc3ccccc3C2C1 (stereo not drawn),outcome,[1],inactive
O=[N+]([O-])c1cc([As](=O)(O)O)ccc1O,outcome,[2],inactive
same,Potency,[3],inactive
CC#C[C@]1(O)CC[C@H]2[C@@H]3CCC4=CC(=O)CCC4=C3[C@@H](c3ccc(N(C)C)cc3)C[C@@]21C,outcome,[1],inactive
Clc1ccc(C(c2ccccc2Cl)C(Cl)Cl)cc1 (stereo not drawn),outcome,[1],inactive
CCN(CC)CCOC(=O)C1(C2CCCCC2)CCCCC1,outcome,[1],inactive
Nc1nc2c(ncn2COC(CO)CO)c(=O)[nH]1,outcome,[1],inactive
Cc1ccc(S(=O)(=O)NC(=O)NN2CCCCCC2)cc1,outcome,[1],inactive
Cc1cn([C@H]2C[C@H](N=[N+]=[N-])[C@@H](CO)O2)c(=O)[nH]c1=O,outcome,[1],inactive
CC(C)[N+](C)(CCOC(=O)C1c2ccccc2Oc2ccccc21)C(C)C,outcome,[1],inactive
CN(C)C(=O)C(CCN1CCC(O)(c2ccc(Cl)cc2)CC1)(c1ccccc1)c1ccccc1,outcome,[1],inactive
CCCNCC(O)COc1ccccc1C(=O)CCc1ccccc1 (stereo not drawn),outcome,[1],inactive
CN1CCN(C2=Nc3cc(Cl)ccc3Nc3ccccc32)CC1,outcome,[1],inactive
CN(C)CC/C=C1\c2ccccc2COc2ccccc21,outcome,[1],inactive
CC(CN(C)C)CN1c2ccccc2CCc2ccccc21 (stereo not drawn),outcome,[1],inactive
Cc1cn([C@H]2C=C[C@@H](CO)O2)c(=O)[nH]c1=O,outcome,[1],inactive
COc1ccc(Cl)cc1C(=O)NCCc1ccc(S(=O)(=O)NC(=O)NC2CCCCC2)cc1,outcome,[1],inactive
Nc1nc(N)c2nc(-c3ccccc3)c(N)nc2n1,outcome,[1],inactive
